Assay in all cases: NCI-60 one-dose screen, 48 h (100 = growth as untreated, 0 = no growth, -100 = all killed)
Common to all, as to conditions: 10 µM unless noted

Experiment [1] has as its system SR leukemia.
The subject of experiment [2] is OVCAR-8 ovarian.
In experiment [3] the test system is OVCAR-5 ovarian.
Experiment [4] relates to OVCAR-4 ovarian.
For experiment [5], the system named is SK-OV-3 ovarian.
Experiment [6] relates to IGROV1 ovarian.
The test system of experiment [7] is OVCAR-3 ovarian.
The subject of experiment [8] is HS 578T breast.
Experiment [9] concerns NCI/ADR-RES ovarian.
Experiment [10] relates to T-47D breast.
The subject of experiment [11] is BT-549 breast.
The test system of experiment [12] is MDA-MB-435 melanoma.
The test system of experiment [13] is SW-620 colon.
Experiment [14] deals with MCF7 breast.
For experiment [15], the system named is HCT-116 colon.
Experiment [16] relates to HCC-2998 colon.
The subject of experiment [17] is KM12 colon.

Compounds without any hit were thinned out: in the full panel of roughly 83,000, 20% have a hit.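 Activity criterion: percent growth below 10, measured after cells in 96-well plates were exposed to a single compound concentration for 48 hours.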 A number with no mark means an inactive call. Calls of active or inactive are those of the source.

For the molecule `O=c1cc(SCc2ccccc2)nc[nH]1`, the growth in [1] is 127%; in experiment [2], 117%; in experiment [3], 93.5%; in experiment [4], 117%; in experiment [5], 114%; in [6], 111%. The growth in experiment [7] was 114%; in [8], 119%; in experiment [9], 101%; in experiment [10] it was 114%; in experiment [11], 103%; in experiment [12], 106%. The growth in experiment [13] was 107%; in [14], 101%; in experiment [15], 104%; in experiment [16] it was 112%; in experiment [17], 94.8%.

Take `COc1cc(OCc2cccc(-c3ccc(C(O)c4nccs4)cc3)c2C)cc(OC)c1CNCCNC(C)=O` (stereo not drawn): the growth in [1] is 85.9%; in [2] it was 96.1%; in experiment [3], 98.5%; in experiment [4] it was 91.8%; in [5], 113%; in experiment [6], 103%. In addition, the growth is 109% in experiment [7]; 105% in [8]; 101% in experiment [9]; 90.8% in experiment [10]; 102% in [11]; 98.5% in experiment [12]. The growth in experiment [13] is 97.8%; in [14] it was 89.9%; in experiment [15], 94%; in experiment [16], 124%; in [17] it was 101%.

With `CCCCCCCCCCCCCCCCCC1OCC(COC(=O)O[C@]2(CC)C(=O)OCc3c2cc2n(c3=O)Cc3cc4ccccc4nc3-2)O1` (stereo partly drawn), the growth is 8.38% (active) in experiment [1]; 70.2% in experiment [2]; 95.6% in [3]; 100% in experiment [4]; 83.9% in experiment [5]; 81.5% in experiment [6]. Further, the growth was 94.5% in [7]; 99.5% in experiment [8]; 66.6% in [9]; 64.6% in experiment [10]; 80% in experiment [11]; 92.6% in experiment [12]. In addition, the growth was 57.1% in [13]; 44.4% in experiment [14]; 66.8% in experiment [15]; 84.7% in experiment [16]; 94.8% in experiment [17].

With `Cc1ccc(/C=C(\C#N)n2nc3cccc(F)c3n2)cc1`, the growth was 62.8% in [1]; 94.2% in [2]; 97.1% in experiment [3]; 97% in [4]; 107% in experiment [5]; 90.9% in experiment [6]. In addition, the growth was 84.4% in [7]; 91.5% in experiment [8]; 86% in experiment [9]; 74% in experiment [10]; 102% in experiment [11]; 51.1% in experiment [12]. The growth was 94.3% in experiment [13]; 54.1% in experiment [14]; 70.7% in experiment [15]; 105% in [16]; 68.2% in experiment [17].

Turning to `CCCCOc1nc2ccc(OC)cc2cc1-c1cc(-c2ccc(Cl)cc2)nc(-c2ccc(Cl)cc2)c1`, the growth in experiment [1] is 107%; in [2], 104%; in [3] it was 98.7%; in experiment [4] it was 99.5%; in experiment [5], 108%; in [6] it was 105%. In addition, the growth in experiment [7] is 112%; in [8], 100%; in experiment [9], 105%; in [10], 97.4%; in experiment [11], 105%; in experiment [12] it was 107%. In addition, the growth in [13] was 102%; in [14], 97.5%; in [15], 102%; in [16] it was 109%; in experiment [17], 104%.

Turning to `O=[N+]([O-])c1ccc(Oc2nc(Nc3ccc(O[C@H]4CO[C@H]5[C@@H]4OC[C@@H]5O)c(Cl)c3)ncc2F)c(Cl)c1`, the growth in experiment [1] is 10.5%; in [2], 32.5%; in experiment [3], 43.2%; in experiment [4] it was 34.4%; in experiment [5], 9.64% (active); in experiment [6], -13% (active). The growth in experiment [7] was 31.1%; in experiment [8] it was -2.68% (active); in [9], 81.3%; in [10] it was 11.9%; in experiment [11], 31.8%; in experiment [12], 10.9%. For the same molecule, the growth is 35.7% in [13]; 21.2% in experiment [14]; 25% in [15]; 69.3% in experiment [16]; 11.2% in experiment [17].

As for `COc1cc2cc(Oc3ccc(NC(=O)Nc4ccc(Cl)c(Cl)c4)cc3)c(C)nc2cc1OCCN1CCOCC1`, the growth is 5.6% (active) in experiment [1]; 91.1% in experiment [2]; 127% in [3]; 85% in [4]; 111% in [5]; 97.8% in [6]. The growth in experiment [7] is 106%; in experiment [8] it was 102%; in experiment [9] it was 91.4%; in [10], 75.1%; in experiment [11] it was 72.5%; in experiment [12], 91.8%. For the same molecule, the growth in experiment [13] is 104%; in experiment [14], 60.1%; in experiment [15] it was 86.1%; in experiment [16], 116%; in experiment [17] it was 91.7%.

As to `O=C(Nc1ccc(F)cc1F)c1cc(F)ccc1O`, the growth in [1] was 4.78% (active); in experiment [2], 14.9%; in [3], 23.3%; in experiment [4] it was 21%; in [5] it was 4.34% (active); in experiment [6] it was 21.4%. The growth in [7] was 1.72% (active); in experiment [8], 12%; in [9] it was 6.3% (active); in [10], 6.93% (active); in [11], 8.69% (active); in [12], 14.6%. Besides, the growth in experiment [13] is 20.8%; in experiment [14], 4.23% (active); in experiment [15], 12.8%; in experiment [16], 27.9%; in experiment [17], 8.7% (active).

As for `COc1ccc(C(=O)N=Nc2c(O)n(C)c3ccccc23)cc1`, the growth is 80.5% in [1]; 95.6% in experiment [2]; 105% in experiment [3]; 91.9% in experiment [4]; 87.2% in [5]; 90.2% in experiment [6]. In addition, the growth was 104% in experiment [7]; 99.5% in [8]; 91.5% in experiment [9]; 61.9% in experiment [10]; 103% in [11]; 103% in experiment [12]. Moreover, the growth in [13] is 97.3%; in [14], 61.3%; in experiment [15], 99.7%; in [16] it was 117%; in experiment [17], 95.5%.

Source of the values: PubChem BioAssay (NCI).
